Source: PubChem BioAssay (NCATS)
Records with an inconclusive call do not appear. The source made the active and inactive calls. Unless noted, calls come from the whole dose curve.

Legend:
[1] = target: Estrogen receptor (Homo sapiens) (UniProt P03372); assay: qHTS assay for small molecule antagonists of estrogen receptor alpha signaling (AID 588513; active = well fitted curve in the direction sought with a large enough effect in the signal ratio, with a control signal flat, not every such curve was filed as active; the % refers to the signal ratio; note: potency is the fitted concentration of half-maximal effect)
Outline: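 ER-alpha-UAS-bla GripTite HEK 293 cells in medium with 2% charcoal/dextran-treated FBS were preincubated 4 h at 37 C, dosed with compound (1:2 titration), stimulated with 0.5nM 17-beta-estradiol for 18 h, then read by CCF4 beta-lactamase fluorescence.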

[2] = target: Estrogen receptor (Homo sapiens) (UniProt P03372); assay: qHTS assay for small molecule agonists of estrogen receptor alpha signaling (AID 588514);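 note: 0% = vehicle only and 100% = reference agonist; nearly all actives have a fitted effect of over 70% in size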
Outline: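 Fluorescence from CCF4 cleavage reports ER-alpha-driven beta-lactamase expression in HEK 293 cells treated 18 hrs at 37 C. Data normalized to 17-beta-estradiol (20 nM) and DMSO, fitted to Hill equation.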

[3] = qHTS assay for small molecule antagonists of peroxisome proliferator-activated receptor delta signaling (AID 588535); conditions: HEK293T PPARd-UAS-bla, beta-lactamase FRET ratio, 18 h; 460 nm channel;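 note: cells co-treated with a PPAR-delta agonist as stimulator during compound exposure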
Outline: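 Beta-lactamase reporter read-out (405 nm excitation, 460/530 nm emission) after CCF4 loading for 2 hrs at RT. HEK293T PPAR-delta-UAS-bla cells, 2% charcoal/dextran FBS, compounds for 18 hrs at 37 C. Hill fit gave IC50 and efficacy.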

[4] = target: Peroxisome proliferator-activated receptor gamma (Homo sapiens) (UniProt P37231); assay: qHTS assay for small molecule agonists of peroxisome proliferator-activated receptor gamma signaling (AID 588536; active = well fitted curve in the direction sought with a large enough effect in the signal ratio, with a control signal flat, not every such curve was filed as active; the % refers to the signal ratio;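 note: 0% = DMSO basal wells and 100% = rosiglitazone at 2 µM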)
Outline: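 This is an agonist-mode beta-lactamase reporter assay in HEK293 PPAR-gamma-UAS-bla cells with 1% charcoal/dextran FBS. Compound titrations ran 16 h at 37 C before CCF4 detection. EC50 and efficacy are Hill fits scaled to 2 uM rosiglitazone (100%) and DMSO basal.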

[5] = target: Peroxisome proliferator-activated receptor gamma (Homo sapiens) (UniProt P37231); assay: qHTS assay for small molecule antagonists of peroxisome proliferator-activated receptor gamma signaling (AID 588537; active = well fitted inhibition curve with a large enough effect in the signal ratio, with a control signal flat, not every such curve was filed as active; the % refers to the signal ratio;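 note: reporter cells co-stimulated with 50 nM rosiglitazone agonist during compound treatment; % of control where 0% means no effect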)
Outline: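 Read-out: CCF4 fluorescence (ex 405, em 460/530 nm) after 2 h at RT. Cells were HEK293 carrying a UAS-bla reporter and treated 16 h at 37 C with compound plus rosiglitazone (50 nM final). Normalized to rosiglitazone and DMSO.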

[6] = target: Vitamin D3 receptor (Homo sapiens) (UniProt P11473); assay: qHTS assay for small molecule antagonists of vitamin D receptor signaling (AID 588541);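 note: receptor activated by calcitriol during compound treatment; series mostly up to about 77 µM; % is set by controls: 0 for no effect and ±100 for the full control effect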
Outline: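 VDR-UAS-bla HEK293T cells in 2% charcoal-stripped FBS were stimulated with 1-alpha,25-dihydroxyvitamin D3 (3 nM final) plus compound for 16 h at 37 C. The beta-lactamase CCF4 readout was normalized to 50 nM agonist and DMSO, and Hill fits gave IC50.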

[7] = target: Retinoic acid receptor RXR-alpha (Homo sapiens) (UniProt P19793); assay: qHTS assay for small molecule agonists of retinoid X receptor alpha signaling (AID 588544);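 note: 0% = DMSO basal wells and 100% = reference agonist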
[8] = target: Thyroid hormone receptor beta (Homo sapiens) (UniProt P10828); assay: qHTS assay for small molecule agonists of thyroid hormone receptor beta signaling (AID 588545);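 note: 0% = DMSO only and 100% = 10 nM T3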
Outline: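 Efficacy and EC50 values derive from Hill fits of qHTS titration data, normalized to 10 nM T3 and DMSO-only wells. HEK 293 reporter cells were stimulated for 18 hrs at 37 C, with beta-lactamase activity measured by CCF4 fluorescence.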

[9] = qHTS assay for small molecule antagonists of retinoid X receptor alpha signaling (AID 588546; active = well fitted inhibition curve with a large enough effect in the signal ratio, with a control signal flat, not every such curve was filed as active; the % refers to the signal ratio;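 note: cells stimulated with 9-cis-retinoic acid as agonist; % is set by controls: 0 for no effect and ±100 for the full control effect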); conditions: HEK293T RXRa-UAS-bla, beta-lactamase ratio, antagonist mode; measured here: W530 green channel, cytotoxicity proxy
Outline: (§1)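 Beta-lactamase reporter inhibition, read as CCF4 fluorescence ratio (ex 405, em 460/530 nm) after 2 h at RT. HEK293T UAS-bla cells, 2500/well, were stimulated with 9-cis-RA at 500 or 100 nM final alongside test compound for 18 h at 37 C.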

[10] = target: Retinoic acid receptor RXR-alpha (Homo sapiens) (UniProt P19793); assay: as above; conditions: HEK293T RXRa-UAS-bla, beta-lactamase ratio, antagonist mode
Outline: as §1

[11] = target: Thyroid hormone receptor beta (Homo sapiens) (UniProt P10828); assay: qHTS assay for small molecule antagonists of thyroid hormone receptor beta signaling (AID 588547; active = well fitted inhibition curve with a large enough effect in the signal ratio, with a control signal flat, not every such curve was filed as active; the % refers to the signal ratio;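 note: cells stimulated with 0.4 nM T3 agonist during compound exposure; series mostly up to about 77 µM; % is set by controls: 0 for no effect and ±100 for the full control effect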); conditions: TR-UAS-bla HEK293, beta-lactamase ratio, antagonist mode, 18 h
Outline: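 TR-UAS-bla GripTite HEK293 cells in 2% charcoal/dextran FBS medium; compounds 0.59 nM to 92 uM with T3 at 0.4nM final, 18 h at 37 C. Beta-lactamase read by CCF4 fluorescence (460/530 nm); Hill fits gave IC50 and efficacy.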

[12] = qHTS assay for small molecule activators of the p53 signaling pathway (AID 651743; active = well fitted activation curve with a large enough effect in the signal ratio, not every such curve was filed as active; the % refers to the signal ratio; note: series mostly up to about 92 µM; % of control where 0% means no effect); conditions: HCT-116 p53RE-bla, beta-lactamase FRET ratio, 16 h; activation: stronger effect = higher value
Outline: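 Reporter: beta-lactamase driven by p53 response elements, stably integrated in HCT-116 cells. Cells seeded at 4,000/well, 5 h preincubation, compound (DMSO) 16 h at 37 C; B/G FRET substrate 2 h RT; fluorescence intensity read.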

[13] = qHTS assay for environmental chemicals that activate the Aryl hydrocarbon Receptor (AhR) signaling pathway (AID 651777; active = well fitted curve in the direction sought with a large enough effect; an effect the other way counts as inactive or inconclusive; note: % of control where 0% means no effect; nearly all actives have a fitted effect of over 15% in size); conditions: 1A2-DRE human hepatoma cells, luciferase, 24 h; activation: stronger effect = higher value
Outline: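 Induction of CYP1A2 transcription through AhR is detected by luciferase in 1A2-DRE hepatoma cells. Compounds or DMSO act for 24 hr at 37 C before a 30 min One-Glo step at room temperature.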

[14] = target: Peroxisome proliferator-activated receptor alpha (Homo sapiens) (UniProt Q07869); assay: qHTS assay for small molecule agonists of the peroxisome proliferator-activated receptor alpha (PPARalpha) signaling pathway (AID 651778; active = well fitted curve in the direction sought with a large enough effect; an effect the other way counts as inactive or inconclusive; note: % of control where 0% means no effect); conditions: PathHunter PPARalpha complementation, chemiluminescence, 6 h; max response: stronger effect = higher value
Outline: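 Enzyme-fragment complementation assay in which ligand-bound PPARalpha translocates and forms an active enzyme that generates chemiluminescence. Cells were plated overnight, exposed to compound for 6 hr at 37 C, and then given detection reagent for 60 min at room temperature.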

[15] = qHTS assay for small molecule agonists of the antioxidant response element (ARE) signaling pathway measured by Nrf2-dependant transcriptional activity - cell viability counter screen (AID 720653; active = well fitted curve in the direction sought with a large enough effect in the repeat runs; an effect the other way counts as inactive or inconclusive; note: % is set by controls: 0 for no effect and ±100 for the full control effect); conditions: ARE-bla HepG2 viability, CellTiter-Glo ATP luminescence, 16 h; max response: stronger effect = lower value
Outline: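 ARE-bla HepG2 cells treated with compounds for 16 h at 37C; this counter screen measures viability as intracellular ATP by CellTiter-Glo luminescence after 30 min at room temperature.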

[16] = qHTS assay for cell viability of HEK293 cells (AID 743288; active = well fitted curve in the direction sought with a large enough effect; an effect the other way counts as inactive or inconclusive; note: % is set by controls: 0 for no effect and ±100 for the full control effect; nearly all actives have a fitted effect of over 50% in size); conditions: ATP luminescence (CellTiter-Glo), 18 h; max response: stronger effect = lower value
Outline: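 After 18 h compound exposure at 37 C, parental HEK293 cells (2,000/well) are lysed with CellTiter-Glo and luminescence is read following 30 min at room temperature.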

[17] = qHTS assay for cell viability of the p53RE-bla HCT-116 cell line (AID 743292; active = well fitted curve in the direction sought with a large enough effect; an effect the other way counts as inactive or inconclusive; note: % is set by controls: 0 for no effect and ±100 for the full control effect; nearly all actives have a fitted effect of over 55% in size)
Outline: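 In this qHTS counter-screen, metabolically competent p53RE-bla HCT-116 cells were counted via their ATP content. Compounds were applied for 16 h at 37 C and luciferase-coupled luminescence was measured.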

[18] = target: Nuclear receptor subfamily 1 group I member 2 (Rattus norvegicus) (UniProt Q9R1A7); assay: qHTS assay for small molecule activators of the rat pregnane X receptor (rPXR) signaling pathway (AID 651751; call rule not given here; note: 0% is about no effect); conditions: rPXR reporter cells, luciferase (One-Glo), 24 h
[19] = target: Peroxisome proliferator-activated receptor delta (Homo sapiens) (UniProt Q03181); assay: qHTS assay for small molecule agonists of peroxisome proliferator-activated receptor delta signaling (AID 588534);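 note: 0% = DMSO basal wells and 100% = positive control agonist at 10 µM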
Outline: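 EC50 and efficacy values derive from Hill fits of a concentration series in a beta-lactamase reporter cell assay. Exposure is 18 hrs at 37 C, with CCF4 fluorescence as the readout.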

[20] = qHTS assay for small molecule agonists of the antioxidant response element (ARE) signaling pathway measured by Nrf2-dependant transcriptional activity (AID 720636; active = well fitted curve in the direction sought with a large enough effect in the repeat runs; an effect the other way counts as inactive or inconclusive;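 note: HepG2 cells with an ARE-driven luciferase reporter; % of control where 0% means no effect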)
Outline: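 We exposed ARE-luc HepG2 cells, seeded in assay medium with 1% dialyzed FBS and allowed 6 hr to adhere, to test compounds overnight (16 hr, 37 C) before measuring luciferase with ONE-Glo.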

Chain of Peroxisome proliferator-activated receptor alpha (Homo sapiens) (Q07869 whole entry, looked up, the tested form may be a part): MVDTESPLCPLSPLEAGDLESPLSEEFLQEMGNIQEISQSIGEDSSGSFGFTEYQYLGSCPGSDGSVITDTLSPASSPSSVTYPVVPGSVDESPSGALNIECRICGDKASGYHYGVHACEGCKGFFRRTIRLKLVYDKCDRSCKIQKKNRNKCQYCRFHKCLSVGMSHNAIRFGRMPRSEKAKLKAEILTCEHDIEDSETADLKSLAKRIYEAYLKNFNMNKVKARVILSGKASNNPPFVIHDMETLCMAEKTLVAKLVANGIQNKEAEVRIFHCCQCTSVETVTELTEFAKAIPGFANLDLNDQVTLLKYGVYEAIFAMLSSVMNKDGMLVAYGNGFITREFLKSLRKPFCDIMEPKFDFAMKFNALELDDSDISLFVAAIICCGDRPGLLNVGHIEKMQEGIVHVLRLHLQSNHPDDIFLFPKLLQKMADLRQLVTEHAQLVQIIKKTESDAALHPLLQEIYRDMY
Chain of Estrogen receptor (Homo sapiens) (P03372 whole entry, looked up): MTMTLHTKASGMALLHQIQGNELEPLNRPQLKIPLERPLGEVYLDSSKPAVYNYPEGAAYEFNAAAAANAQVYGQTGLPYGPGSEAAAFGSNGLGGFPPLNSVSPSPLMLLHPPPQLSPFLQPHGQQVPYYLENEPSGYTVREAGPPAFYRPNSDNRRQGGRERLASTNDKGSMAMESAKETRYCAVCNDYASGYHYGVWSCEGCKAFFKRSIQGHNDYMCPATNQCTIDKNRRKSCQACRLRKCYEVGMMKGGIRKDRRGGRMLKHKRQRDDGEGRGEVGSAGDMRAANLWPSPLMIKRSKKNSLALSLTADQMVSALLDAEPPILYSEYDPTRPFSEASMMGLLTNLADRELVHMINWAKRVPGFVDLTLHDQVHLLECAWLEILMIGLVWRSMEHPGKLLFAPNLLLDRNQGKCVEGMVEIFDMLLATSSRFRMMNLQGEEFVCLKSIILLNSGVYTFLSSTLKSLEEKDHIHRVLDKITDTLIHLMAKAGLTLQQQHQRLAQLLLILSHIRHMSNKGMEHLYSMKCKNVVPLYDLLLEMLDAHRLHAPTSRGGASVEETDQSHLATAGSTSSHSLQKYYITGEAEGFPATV
Chain of Retinoic acid receptor RXR-alpha (Homo sapiens) (P19793 whole entry, looked up): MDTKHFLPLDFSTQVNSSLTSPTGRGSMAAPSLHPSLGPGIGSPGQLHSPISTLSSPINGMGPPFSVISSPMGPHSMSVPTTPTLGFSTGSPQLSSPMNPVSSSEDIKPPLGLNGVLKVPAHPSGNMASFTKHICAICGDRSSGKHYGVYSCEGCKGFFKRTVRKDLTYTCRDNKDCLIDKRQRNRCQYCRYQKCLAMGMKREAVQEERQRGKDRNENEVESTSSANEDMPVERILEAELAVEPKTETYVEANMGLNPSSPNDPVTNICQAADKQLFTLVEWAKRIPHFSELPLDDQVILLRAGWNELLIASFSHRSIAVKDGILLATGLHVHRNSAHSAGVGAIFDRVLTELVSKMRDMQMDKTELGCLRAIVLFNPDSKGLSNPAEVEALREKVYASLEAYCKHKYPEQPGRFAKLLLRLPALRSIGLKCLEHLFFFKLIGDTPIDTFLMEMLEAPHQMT
Chain of Vitamin D3 receptor (Homo sapiens) (P11473 whole entry, looked up): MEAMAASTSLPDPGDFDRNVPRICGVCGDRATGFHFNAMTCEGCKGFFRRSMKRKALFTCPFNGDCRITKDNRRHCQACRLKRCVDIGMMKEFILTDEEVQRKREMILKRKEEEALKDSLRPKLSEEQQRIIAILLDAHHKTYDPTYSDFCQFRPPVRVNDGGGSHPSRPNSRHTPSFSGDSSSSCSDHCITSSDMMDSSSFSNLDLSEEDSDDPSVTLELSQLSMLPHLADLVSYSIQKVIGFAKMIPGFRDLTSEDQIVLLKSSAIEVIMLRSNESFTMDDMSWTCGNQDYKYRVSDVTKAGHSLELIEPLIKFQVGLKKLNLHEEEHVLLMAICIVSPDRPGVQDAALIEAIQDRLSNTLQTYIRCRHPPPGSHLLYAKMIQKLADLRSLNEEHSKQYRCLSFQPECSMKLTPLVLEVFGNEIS
Chain of Thyroid hormone receptor beta (Homo sapiens) (P10828 whole entry, looked up): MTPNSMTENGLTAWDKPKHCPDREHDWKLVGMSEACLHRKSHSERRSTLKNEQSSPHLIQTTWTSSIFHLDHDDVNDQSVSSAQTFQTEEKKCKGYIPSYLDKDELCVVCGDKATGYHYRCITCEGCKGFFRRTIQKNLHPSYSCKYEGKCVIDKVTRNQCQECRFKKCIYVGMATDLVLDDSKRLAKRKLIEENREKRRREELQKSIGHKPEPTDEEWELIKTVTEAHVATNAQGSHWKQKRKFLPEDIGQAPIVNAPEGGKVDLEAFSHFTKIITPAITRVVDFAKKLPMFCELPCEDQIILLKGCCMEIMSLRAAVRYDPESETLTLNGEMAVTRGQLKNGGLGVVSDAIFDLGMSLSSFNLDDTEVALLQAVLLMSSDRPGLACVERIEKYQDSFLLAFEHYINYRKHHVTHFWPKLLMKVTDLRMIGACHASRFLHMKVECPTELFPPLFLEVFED
Chain of Peroxisome proliferator-activated receptor gamma (Homo sapiens) (P37231 whole entry, looked up): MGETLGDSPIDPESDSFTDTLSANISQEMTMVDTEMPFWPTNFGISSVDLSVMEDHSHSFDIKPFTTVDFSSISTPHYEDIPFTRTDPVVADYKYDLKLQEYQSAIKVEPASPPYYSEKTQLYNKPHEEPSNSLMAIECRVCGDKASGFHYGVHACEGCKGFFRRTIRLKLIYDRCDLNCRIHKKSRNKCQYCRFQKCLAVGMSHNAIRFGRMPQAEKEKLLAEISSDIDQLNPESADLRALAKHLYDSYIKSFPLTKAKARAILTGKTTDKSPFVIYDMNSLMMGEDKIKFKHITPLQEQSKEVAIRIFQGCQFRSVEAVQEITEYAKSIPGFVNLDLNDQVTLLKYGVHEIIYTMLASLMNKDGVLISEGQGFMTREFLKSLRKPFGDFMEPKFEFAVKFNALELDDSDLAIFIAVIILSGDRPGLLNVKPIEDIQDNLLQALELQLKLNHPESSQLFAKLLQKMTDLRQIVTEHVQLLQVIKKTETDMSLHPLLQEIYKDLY
Chain of Nuclear receptor subfamily 1 group I member 2 (Rattus norvegicus) (Q9R1A7 whole entry, looked up): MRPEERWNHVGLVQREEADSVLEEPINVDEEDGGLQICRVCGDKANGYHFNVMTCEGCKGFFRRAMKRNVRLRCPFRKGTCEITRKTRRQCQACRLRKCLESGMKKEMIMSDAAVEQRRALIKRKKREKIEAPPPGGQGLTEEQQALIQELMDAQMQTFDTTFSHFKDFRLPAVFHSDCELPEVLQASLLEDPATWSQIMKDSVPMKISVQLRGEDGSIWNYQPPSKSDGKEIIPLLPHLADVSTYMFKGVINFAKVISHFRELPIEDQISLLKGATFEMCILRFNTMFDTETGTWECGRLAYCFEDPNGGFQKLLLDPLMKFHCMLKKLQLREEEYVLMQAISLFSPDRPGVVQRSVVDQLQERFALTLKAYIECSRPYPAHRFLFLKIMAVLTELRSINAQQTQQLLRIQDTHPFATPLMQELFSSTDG
Chain of Peroxisome proliferator-activated receptor delta (Homo sapiens) (Q03181 whole entry, looked up): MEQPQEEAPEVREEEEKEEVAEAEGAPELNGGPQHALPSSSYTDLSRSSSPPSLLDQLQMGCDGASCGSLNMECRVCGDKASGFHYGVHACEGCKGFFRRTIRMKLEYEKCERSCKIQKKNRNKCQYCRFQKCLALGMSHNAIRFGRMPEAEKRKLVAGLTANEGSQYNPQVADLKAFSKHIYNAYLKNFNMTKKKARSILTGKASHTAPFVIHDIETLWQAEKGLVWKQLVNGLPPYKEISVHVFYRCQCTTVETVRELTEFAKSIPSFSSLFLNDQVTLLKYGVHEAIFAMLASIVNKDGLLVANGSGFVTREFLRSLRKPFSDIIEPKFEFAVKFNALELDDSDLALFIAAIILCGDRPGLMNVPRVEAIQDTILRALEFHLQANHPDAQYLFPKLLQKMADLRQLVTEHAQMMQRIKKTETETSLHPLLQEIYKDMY

Row | SMILES | Potency [1] | Potency [2] | max response [3] [%] | Potency [4] | Potency [5] | Potency [6] | Potency [7] | Potency [8] | max response [9] [%] | max response [10] | activity change % (negative = inhibition) [11] | activation [12] | activation [13] | max response [14] | max response [15] | max response [16] | Potency [17] | max response [18] | outcome [19] | Potency [20]
1 | O=C=Nc1ccc(Cl)cc1 | inactive | inactive | -52.1 | inactive | inactive | inactive | inactive | inactive | -4.38 | -10.5% (inactive) | -1.95% (inactive) | 3.11% (inactive) | 2.71% (inactive) | -0.75% (inactive) | -2.93% (inactive) | -9.38% (inactive) | inactive | 8.51% (inactive) |  | 
2 | COP(=O)(OC)O/C(C)=C/C(=O)N(C)C | inactive | inactive | -17.4 |  |  | inactive | inactive |  | 0.42 | -0.431% (inactive) |  | -0.0413% (inactive) | 1.01% (inactive) | -1.78% (inactive) | 15.8% (inactive) | 2.37% (inactive) | inactive | 1.37% (inactive) | inactive | inactive
3 | Cc1cc(C)nc(NC(=O)NS(=O)(=O)c2ccccc2C(=O)OC2COC2)n1 | inactive |  | 2.3 | inactive | inactive | inactive | inactive | inactive |  |  | 4.53% (inactive) | 1.69% (inactive) | -0.244% (inactive) | -2.96% (inactive) | 18% (inactive) | 8.1% (inactive) |  | -3.04% (inactive) | inactive | inactive
4 | C=C(C)CN(CC)c1c([N+](=O)[O-])cc(C(F)(F)F)cc1[N+](=O)[O-] | inactive | inactive | 5.96 | inactive | inactive | inactive | inactive | inactive | -6.07 | 1.05% (inactive) |  | 0.904% (inactive) |  | 0.658% (inactive) | 5.45% (inactive) | -3.14% (inactive) | inactive |  | inactive | inactive
5 | O=P(OCC(Br)CBr)(OCC(Br)CBr)OCC(Br)CBr (stereo not drawn) | 35.5 µM [inhibitor] (active) |  | -17.7 |  |  |  |  | inactive |  |  | -25.3% (inactive) | 10.6% (inactive) |  | -0.385% (inactive) | -25.3% (inactive) |  | inactive | 0.175% (inactive) |  | inactive
6 | CCSC(C)CC1CC(=O)C(/C(CC)=N/OC/C=C/Cl)=C(O)C1 (stereo not drawn) | inactive |  | 62.4 | inactive | inactive | inactive |  | inactive | -6.58 |  | -26.3% (inactive) | -5.66% (inactive) | -2.18% (inactive) | 0.0996% (inactive) | -19.5% (inactive) | -16.3% (inactive) | inactive |  | inactive | inactive
